Each structure is given as a SMILES string. Several values for one entry are separate records, joined by “and”; a condition that tells them apart may be missing. Equal values may be shown once. Hit rate of the full screen: of about 77,000 compounds, about 4,600 (6%) were called active. Not shown: some 1% with an inconclusive outcome.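 Rule for the calls: active = mean inhibition above about 93%, with at least 55% of replicates each passing it (limit read from the data, passing the limit was not always enough); inconclusive = only one of those two conditions holds; inactive = neither condition holds.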 This excerpt belongs to a sample that is enriched for actives.

A short description of the assay: T. cruzi intracellular proliferation inhibitors, primary screen, cell-based, beta-gal Tulahuen parasites, NIH3T3 host, luminescence (AID 624255). Particulars: T. cruzi beta-gal in NIH3T3, GalScreen luminescence, 90 h; at 8.34 µM; hits give high values.
Take `COc1ccc(S(=O)(=O)N2CCCCN3[C@@H](CO)[C@@H](c4ccc(C#CCC(C)C)cc4)[C@@H]3C2)cc1`: the inhibition is 34.4% (inactive).

On to `COC(=O)C[C@@H]1CC[C@@H]2[C@H](COc3ccc(NC(=O)c4ccccc4OC)cc3C(=O)N2C)O1`, for which the inhibition was 44.4% (inactive).

With `CC(C)NC(=O)N(C)C[C@@H]1OCCCC[C@@H](C)Oc2ccc(NC(=O)c3ccccc3)cc2C(=O)N([C@@H](C)CO)C[C@H]1C`, the inhibition was 30.5% (inactive).

As for `Cc1ccc(S(=O)(=O)Nc2ccc3c(c2)C(=O)N(C)[C@H]2CC[C@H](CC(=O)O)O[C@H]2CO3)cc1`, the inhibition is 22.9% (inactive).

Consider `C[C@@H]1CN([C@@H](C)CO)C(=O)c2c(c3ccccc3n2C)-c2ccccc2CO[C@@H]1CN(C)S(=O)(=O)c1ccc(F)cc1`, for which the inhibition is -18% (inactive).

As for `Cc1ccc(S(=O)(=O)N(C)C[C@H]2OCCCC[C@H](C)Oc3ccc(NS(=O)(=O)c4c(C)noc4C)cc3C(=O)N([C@H](C)CO)C[C@@H]2C)cc1`, the inhibition was -43.8% (inactive).

Regarding `C[C@@H]1CN([C@@H](C)CO)S(=O)(=O)c2ccc(C#Cc3ccncc3)cc2O[C@@H]1CN(C)S(=O)(=O)c1ccccc1`, the inhibition is 11.5% (inactive).

`COc1ccc(S(=O)(=O)Nc2ccc3c(c2)C(=O)N([C@@H](C)CO)C[C@H](C)[C@@H](CN(C)Cc2ccc(C(F)(F)F)cc2)O3)cc1`: the inhibition is 105% (active).

For `O=C(Nc1cccc(F)c1)N1CCCCN2[C@H](CO)[C@H](c3ccc(C#CC4CC4)cc3)[C@@H]2C1`, the inhibition is 122% (active).

In the case of `C[C@@H]1CCCCO[C@H](CN(C)Cc2ccc(Cl)c(Cl)c2)[C@@H](C)CN([C@@H](C)CO)C(=O)c2cc(NC(=O)Nc3ccccc3)ccc2O1`, the inhibition is 70.7% (inactive).

Turning to `O=C(c1ccc(F)cc1)N1CCCCN2[C@@H](CO)[C@H](c3ccc(-c4ccccc4)cc3)[C@@H]2C1`, the inhibition was 61.8% (inactive).

`Cc1noc(C)c1S(=O)(=O)Nc1ccc2c(c1)C(=O)N([C@@H](C)CO)C[C@@H](C)[C@H](CN(C)C(=O)Nc1cccc3ccccc13)OCCCC[C@H](C)O2`: the inhibition is 72.3% (inactive).

In the case of `COc1ccc(NC(=O)N(C)C[C@@H]2Oc3c(NC(=O)NC4CCCCC4)cccc3C(=O)N([C@H](C)CO)C[C@H]2C)cc1`, the inhibition is 2.44% (inactive).

In the case of `CC(C)C#Cc1ccc([C@@H]2[C@H]3CN(C(=O)NC(C)C)CCCCN3[C@H]2CO)cc1`, the inhibition is 43.5% (inactive).

`COC(=O)[C@@H]1[C@@H](CO)[C@@H]2Cn3c(ccc(-c4ccccc4)c3=O)[C@@H]2N1C(=O)C1CC1`: the inhibition is 59.9% (inactive).

Consider `C[C@@H]1CN([C@H](C)CO)C(=O)c2cc(NS(=O)(=O)c3cccs3)ccc2O[C@@H](C)CCCCO[C@@H]1CN(C)S(=O)(=O)c1ccc(Cl)cc1`, for which the inhibition was 109% (active).

Consider `C[C@@H]1CN([C@H](C)CO)C(=O)c2cccc(NS(=O)(=O)c3cn(C)cn3)c2O[C@H]1CN(C)CC1CC1`, for which the inhibition is 27.4% (inactive).

As to `O=C(C1CCC1)N1C[C@@H]2[C@H](c3ccccc31)[C@H](CO)N2C(=O)c1ccccc1`, the inhibition was 11.8% (inactive).

On to `O=S(=O)(Cc1ccccc1)N1CCCCN2[C@@H](CO)[C@H](c3ccc(-c4ccccc4)cc3)[C@@H]2C1`, for which the inhibition was 110% (active).

For the compound `C/C=C/c1ccc([C@H]2[C@@H](CO)N3CCCCN(C(=O)c4ccc(F)cc4)C[C@@H]23)cc1`, the inhibition was 90.9% (inactive).

For `CN1C(=O)c2cc(NC(=O)c3ccccc3)ccc2OC[C@@H]2O[C@@H](CC(=O)NC3CCCC3)CC[C@H]21`, the inhibition is 18.9% (inactive).

As for `Cc1ccc(S(=O)(=O)Nc2ccc3c(c2)C(=O)N([C@@H](C)CO)C[C@@H](C)[C@H](CN(C)Cc2ccc(C(F)(F)F)cc2)O3)cc1`, the inhibition was 42.1% (inactive).

Regarding `C[C@@H]1CN([C@@H](C)CO)C(=O)Cc2cc(NC(=O)Cc3ccccc3)ccc2O[C@@H]1CN(C)Cc1ccc(Oc2ccccc2)cc1`, the inhibition is 12.2% (inactive).

`COc1ccc(NC(=O)N(C)C[C@H]2OCCCC[C@H](C)Oc3ccc(NS(C)(=O)=O)cc3C(=O)N([C@H](C)CO)C[C@@H]2C)cc1`: the inhibition was 42.5% (inactive).

As for `C[C@@H]1CCCCO[C@@H](CN(C)Cc2ccc3c(c2)OCO3)[C@@H](C)CN([C@@H](C)CO)C(=O)c2cc(NC(=O)Nc3ccccc3)ccc2O1`, the inhibition is 99.9% (active).

With `CCCC#Cc1ccc([C@H]2[C@H]3CN(Cc4cncnc4)CCCCN3[C@H]2CO)cc1`, the inhibition is 63.2% (inactive).

Take `CC(C)(O)C#Cc1ccc([C@H]2[C@@H](CO)N3CCCCN(C(=O)c4ccncc4)C[C@H]23)cc1`: the inhibition was 10.9% (inactive).

Regarding `O=S(=O)(Cc1ccccc1)NCC[C@@H]1CC[C@@H](NS(=O)(=O)c2ccccc2)[C@@H](CO)O1`, the inhibition was -0.486% (inactive).

On to `C[C@@H]1CN([C@@H](C)CO)S(=O)(=O)c2ccc(C#Cc3ccc(F)cc3)cc2O[C@H]1CN(C)C(=O)c1ccccn1`, for which the inhibition was 103% (active).

In the case of `CNC(=O)C[C@H]1CC[C@@H]2[C@@H](COc3ccc(NC(=O)c4ccc(F)c(F)c4)cc3C(=O)N2C)O1`, the inhibition was -6.57% (inactive).

Regarding `C[C@@H]1CN([C@@H](C)CO)C(=O)c2cccc(NC(=O)c3cnccn3)c2O[C@H]1CN(C)Cc1ccc(-c2ccccc2)cc1`, the inhibition is 98.7% (inactive).

In the case of `COCC(=O)N(C)C[C@@H]1Oc2ncc(C#Cc3ccccc3OC)cc2C(=O)N([C@@H](C)CO)C[C@H]1C`, the inhibition was 113% (active).

As to `C[C@@H]1CCCCO[C@@H](CN(C)C(=O)NC2CCCCC2)[C@@H](C)CN([C@@H](C)CO)C(=O)c2cc(NC(=O)C3CCCCC3)ccc2O1`, the inhibition is 69.2% (inactive).

In the case of `CCC(=O)N1[C@@H]2c3ccc(-c4cccnc4)c(=O)n3C[C@H]1[C@H](CO)[C@H]2C(=O)N1CCc2ccccc2C1`, the inhibition was 29.4% (inactive).

Regarding `CCCN(C)C[C@@H]1Oc2cc(C#Cc3ccc(F)cc3)ccc2S(=O)(=O)N([C@H](C)CO)C[C@H]1C`, the inhibition is 100% (active).

Regarding `C[C@H]1CN([C@@H](C)CO)C(=O)c2cc(C#CC3CCCCC3)cnc2O[C@H]1CN(C)S(=O)(=O)c1ccccc1`, the inhibition is 104% (active).

`C[C@H](CO)N1C[C@H](C)[C@H](CN(C)C(=O)NC2CCCCC2)Oc2ccc(NC(=O)CCCN(C)C)cc2CC1=O`: the inhibition was 25.8% (inactive).

Consider `CCS(=O)(=O)Nc1ccc2c(c1)C(=O)N(C)C[C@@H](OC)[C@@H](C)CN(C(=O)COC)[C@H](C)CO2`, for which the inhibition is -5.98% (inactive).

For the compound `COc1ccc(S(=O)(=O)Nc2ccc3c(c2)C(=O)N([C@H](C)CO)C[C@@H](C)[C@H](CN(C)Cc2ccccc2)O3)cc1`, the inhibition is 13.7% (inactive).

As for `C[C@@H](O)C#Cc1ccc([C@H]2[C@@H](CO)N3CCCCN(CC4CC4)C[C@@H]23)cc1`, the inhibition is 29.6% (inactive).

For the compound `C/C=C/c1ccc2c(c1)O[C@H](CN(C)C(=O)Nc1ccccc1)[C@H](C)CN([C@@H](C)CO)S2(=O)=O`, the inhibition is 45.2% (inactive).

For the compound `CCC(=O)N1C[C@H](C)[C@@H](OC)CN(C)C(=O)c2cc(NC(=O)c3cnccn3)ccc2OC[C@@H]1C`, the inhibition is 11% (inactive).

Consider `C/C=C/c1ccc([C@H]2[C@@H](C#N)N(C(=O)CN3CCOCC3)[C@@H]2CO)cc1`, for which the inhibition is 80.8% (inactive).

As for `CO[C@@H]1CN(C)C(=O)c2cc(NC(=O)c3ccccc3)ccc2OC[C@H](C)N(C(=O)CN(C)C)C[C@H]1C`, the inhibition is -60.5% (inactive).

Regarding `COc1cccc(-c2ccc3n(c2=O)C[C@H]2[C@H](CO)[C@@H](C(=O)N4CCCCC4)N(C)[C@@H]32)c1`, the inhibition was 13.1% (inactive).

On to `COc1cccc(S(=O)(=O)N(C)C[C@@H]2Oc3cc(C#CCN(C)C)ccc3S(=O)(=O)N([C@@H](C)CO)C[C@@H]2C)c1`, for which the inhibition is 91.4% (inactive).

On to `C[C@H]1CN([C@@H](C)CO)S(=O)(=O)c2ccc(C3=CCCC3)cc2O[C@@H]1CN(C)Cc1ccccc1`, for which the inhibition is 99.6% (active).

As for `C[C@@H]1CCCCO[C@H](CN(C)S(=O)(=O)c2cn(C)cn2)[C@H](C)CN([C@@H](C)CO)C(=O)c2cc(NC(=O)Nc3ccc(C(F)(F)F)cc3)ccc2O1`, the inhibition is 29.7% (inactive).

As for `O=C(c1cccc(F)c1)N1CCCCN2[C@H](CO)[C@H](c3ccc(-c4ccncc4)cc3)[C@H]2C1`, the inhibition was 99.9% (active).

For the compound `O=C(Nc1ccc(F)cc1)N[C@@H]1CC[C@H](CC(=O)N2CCCCC2)O[C@H]1CO`, the inhibition is -3.48% (inactive).

For `COc1ccccc1NC(=O)N[C@H]1C=C[C@@H](CC(=O)N[C@@H](C)c2ccccc2)O[C@@H]1CO`, the inhibition is 3.52% (inactive).

For `C[C@@H]1CCCCO[C@@H](CN(C)Cc2ccc(C(=O)O)cc2)[C@@H](C)CN([C@@H](C)CO)C(=O)c2cc(NC(=O)Nc3ccc(C(F)(F)F)cc3)ccc2O1`, the inhibition is 14.7% (inactive).

Regarding `N#C[C@H]1[C@H](c2ccc(-c3ccccc3)cc2)[C@@H](CO)N1C(=O)Cc1ccccc1`, the inhibition is 79.5% (inactive).

Regarding `O=S(=O)(NC[C@H]1[C@@H](c2ccccc2)[C@@H](CO)N1CC1CC1)c1ccccc1`, the inhibition is 10.3% (inactive).

Regarding `C/C=C/c1cnc2c(c1)C(=O)N([C@H](C)CO)C[C@H](C)[C@@H](CN(C)C(=O)Nc1ccc(C(F)(F)F)cc1)O2`, the inhibition is 108% (inactive).

In the case of `Cn1cnc(S(=O)(=O)N2C[C@H](O)COC[C@@H]3O[C@H](CC(=O)NCc4cccc(F)c4)CC[C@H]32)c1`, the inhibition is 34.3% (inactive).

`C[C@H]1CN([C@@H](C)CO)C(=O)CCCn2cc(nn2)CO[C@@H]1CN(C)S(=O)(=O)c1ccc(-c2ccccc2)cc1`: the inhibition is 3.26% (inactive) and 11.9% (inactive).

With `CCCC(=O)Nc1ccc2c(c1)C(=O)N(C)C[C@@H](OC)[C@@H](C)CN(Cc1cncnc1)[C@@H](C)CO2`, the inhibition is -11% (inactive).

For `C[C@@H]1CN([C@H](C)CO)C(=O)c2cc(NC(=O)Nc3ccc(F)cc3)ccc2O[C@@H](C)CCCCO[C@@H]1CN(C)CC1CCCCC1`, the inhibition was 115% (active).

As for `Cn1cnc(S(=O)(=O)N2CCCCN3[C@@H](CO)[C@@H](c4ccc(C#CC5CCCC5)cc4)[C@@H]3C2)c1`, the inhibition was 54.8% (inactive).

As to `C[C@@H]1CN([C@H](C)CO)C(=O)CCCn2nncc2CO[C@@H]1CN(C)Cc1ccc(C(=O)Nc2ccccc2N)cc1`, the inhibition is 103% (active).

With `COc1ccccc1C#Cc1cnc2c(c1)C(=O)N([C@@H](C)CO)C[C@H](C)[C@@H](CN(C)C(=O)CC1CC1)O2`, the inhibition was 92.8% (inactive).

In general, inhibition refers to the relative decrease from the control value, in per cent.

(Values after PubChem BioAssay AID624255 (Broad Institute, 2012).)
